Values without a mark were called inactive. Activity calls are given as the source filed them. The rule behind the calls is not given here.
assay: Bfl-1 counter-screen inhibitors, SAR follow-up, counter-screen for UBC13 polyubiquitination inhibitor project, biochemical, set 4 (AID 602400); details: Bfl-1 counterscreen for UBC13 inhibitors

SMILES	IC50
Cc1c(Cl)cccc1NC(=O)C1CCN(c2ncnc3c2nc2n3CCCCC2)CC1	> 100 µM
Cc1cc(C)cc(NC(=O)C2CCCN(c3ncnc4c3nc3n4CCCCC3)C2)c1 (stereo not drawn)	> 100 µM
Cc1cccc(NC(=O)C2CCN(c3ncnc4c3nc3n4CCCCC3)CC2)c1	> 100 µM
Cc1ccc(NC(=O)C2CCN(c3ncnc4c3nc3n4CCCCC3)CC2)cc1F	> 100 µM
O=C(NCc1cccc(Cl)c1)C1CCN(c2ncnc3c2nc2n3CCCC2)CC1	> 100 µM
O=C(C1CCN(c2ncnc3c2nc2n3CCCCC2)CC1)N1CCC(Cc2ccccc2)CC1	> 100 µM
O=C(NCc1cccc(Cl)c1)C1CCCN(c2ncnc3c2nc2n3CCCCC2)C1 (stereo not drawn)	> 100 µM
O=C(NCCCN1CCN(c2ccc(F)cc2)CC1)C1CCCN(c2ncnc3c2nc2n3CCCCC2)C1 (stereo not drawn)	> 100 µM
Cc1cccc(NC(=O)C2CCCN(c3ncnc4c3nc3n4CCCCC3)C2)c1 (stereo not drawn)	> 100 µM
O=C(NCC1CCN(Cc2ccc(Cl)cc2)CC1)C1CCCN(c2ncnc3c2nc2n3CCCCC2)C1 (stereo not drawn)	> 100 µM
O=C(NCC1CCN(Cc2ccc(Cl)cc2)CC1)C1CCCN(c2ncnc3c2nc2n3CCCC2)C1 (stereo not drawn)	76.8 µM (active)
Cc1cccc(NC(=O)C2CCN(c3ncnc4c3nc3n4CCCC3)CC2)c1	23 µM (active)
Cc1cc(C)cc(NC(=O)C2CCCN(c3ncnc4c3nc3n4CCCC3)C2)c1 (stereo not drawn)	> 100 µM
Cc1cc(C)cc(NC(=O)C2CCN(c3ncnc4c3nc3n4CCCC3)CC2)c1	23.9 µM (active)
O=C(NCC1CCN(Cc2cccc(Cl)c2)CC1)C1CCCN(c2ncnc3c2nc2n3CCCCC2)C1 (stereo not drawn)	> 100 µM
Cc1cccc(NC(=O)C2CCN(c3ncnc4c3nc3n4CCCCC3)CC2)c1C	> 100 µM
O=C(NCc1ccc(Cl)c(Cl)c1)C1CCCN(c2ncnc3c2nc2n3CCCCC2)C1 (stereo not drawn)	> 100 µM
O=C(C1CCN(c2ncnc3c2nc2n3CCCCC2)CC1)N1CCN(c2ccc(F)cc2)CC1	> 100 µM
O=C(NCC1CCN(Cc2cccc(Cl)c2)CC1)[C@@H]1CCCN(c2ncnc3c2nc2n3CCCCC2)C1	> 100 µM

SMILES	IC50
Cc1cccc(N2CCN(CCCNC(=O)C3CCCN(c4ncnc5c4nc4n5CCCCC4)C3)CC2C)c1 (stereo not drawn)	> 100 µM
O=C(C1CCN(c2ncnc3c2nc2n3CCCCC2)CC1)N1CCN(c2ccccn2)CC1	> 100 µM
Cc1ccc(NC(=O)C2CCN(c3ncnc4c3nc3n4CCCC3)CC2)cc1F	> 100 µM
Cc1ccc(NC(=O)C2CCCN(c3ncnc4c3nc3n4CCCC3)C2)cc1Br (stereo not drawn)	> 100 µM
Cc1ccccc1CN1CCC(CNC(=O)C2CCCN(c3ncnc4c3nc3n4CCCCC3)C2)CC1 (stereo not drawn)	> 100 µM
COc1ccc(NC(=O)C2CCN(c3ncnc4c3nc3n4CCCCC3)CC2)cc1Cl	> 100 µM
O=C(NCC1CCN(Cc2ccccc2Cl)CC1)C1CCCN(c2ncnc3c2nc2n3CCCC2)C1 (stereo not drawn)	> 100 µM
Cc1ccc(NC(=O)C2CCCN(c3ncnc4c3nc3n4CCCCC3)C2)cc1Br (stereo not drawn)	> 100 µM
O=C(C1CCN(c2ncnc3c2nc2n3CCCCC2)CC1)N1CCN(Cc2ccccc2)CC1	> 100 µM
O=C(NCc1cccc(Cl)c1)C1CCN(c2ncnc3c2nc2n3CCCCC2)CC1	> 100 µM
O=C(NCc1ccc(Cl)c(Cl)c1)C1CCCN(c2ncnc3c2nc2n3CCCC2)C1 (stereo not drawn)	> 100 µM
CC1CCCCN1C(=O)C1CCN(c2ncnc3c2nc2n3CCCCC2)CC1 (stereo not drawn)	> 100 µM
O=C(NCC1CCN(Cc2ccc(Cl)c(Cl)c2)CC1)C1CCCN(c2ncnc3c2nc2n3CCCC2)C1 (stereo not drawn)	> 100 µM
COc1cc(Cl)c(C)cc1NC(=O)C1CCN(c2ncnc3c2nc2n3CCCCC2)CC1	> 100 µM
CN(CCNC(=O)C1CCN(c2ncnc3c2nc2n3CCCCC2)CC1)Cc1ccccc1	> 100 µM
Cc1ccc(NC(=O)C2CCN(c3ncnc4c3nc3n4CCCCC3)CC2)cc1C	> 100 µM
COc1cc(OC)c(NC(=O)C2CCN(c3ncnc4c3nc3n4CCCCC3)CC2)cc1Cl	> 100 µM
CC1CC(C)CN(C(=O)C2CCN(c3ncnc4c3nc3n4CCCCC3)CC2)C1 (stereo not drawn)	> 100 µM
O=C(NCC1CCN(Cc2ccc(Cl)c(Cl)c2)CC1)C1CCCN(c2ncnc3c2nc2n3CCCCC2)C1 (stereo not drawn)	> 100 µM

— PubChem BioAssay AID602400 (Sanford-Burnham Center for Chemical Genomics, 2012)
